In ChEMBL document CHEMBL1961873, “Compounds: GSK PKIS; Assays: Nanosyn kinase panel” (2012):

Legend:
[1] = biological target: T1, Inhibitor of nuclear factor kappa-B kinase subunit epsilon (Homo sapiens) (UniProt Q14164); settings: at 1 µM;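 note: reported values are averaged percent inhibition figures against human IKKε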
T1 sequence (whole entry): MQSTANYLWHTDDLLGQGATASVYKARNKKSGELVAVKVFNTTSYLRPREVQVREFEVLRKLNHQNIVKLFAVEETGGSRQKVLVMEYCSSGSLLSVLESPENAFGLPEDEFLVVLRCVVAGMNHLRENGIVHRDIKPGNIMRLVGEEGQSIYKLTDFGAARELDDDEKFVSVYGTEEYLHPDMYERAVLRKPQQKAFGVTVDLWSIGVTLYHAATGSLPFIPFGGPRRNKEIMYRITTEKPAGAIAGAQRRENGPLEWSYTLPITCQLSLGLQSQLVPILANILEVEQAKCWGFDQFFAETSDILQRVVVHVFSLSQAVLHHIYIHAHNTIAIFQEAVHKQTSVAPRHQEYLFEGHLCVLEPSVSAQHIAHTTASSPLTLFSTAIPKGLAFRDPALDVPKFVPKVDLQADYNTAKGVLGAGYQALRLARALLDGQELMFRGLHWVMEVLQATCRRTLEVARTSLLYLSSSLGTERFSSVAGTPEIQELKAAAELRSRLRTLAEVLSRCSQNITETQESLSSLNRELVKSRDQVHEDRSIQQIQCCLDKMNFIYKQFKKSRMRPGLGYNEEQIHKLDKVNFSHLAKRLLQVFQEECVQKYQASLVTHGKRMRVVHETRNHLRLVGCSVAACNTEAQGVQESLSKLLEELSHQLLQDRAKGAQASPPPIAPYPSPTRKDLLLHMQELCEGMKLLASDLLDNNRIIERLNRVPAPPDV

[2] = biological target: T2, Serine/threonine-protein kinase Nek1 (Homo sapiens) (UniProt Q96PY6); settings: at 0.1 µM
T2 sequence (whole entry): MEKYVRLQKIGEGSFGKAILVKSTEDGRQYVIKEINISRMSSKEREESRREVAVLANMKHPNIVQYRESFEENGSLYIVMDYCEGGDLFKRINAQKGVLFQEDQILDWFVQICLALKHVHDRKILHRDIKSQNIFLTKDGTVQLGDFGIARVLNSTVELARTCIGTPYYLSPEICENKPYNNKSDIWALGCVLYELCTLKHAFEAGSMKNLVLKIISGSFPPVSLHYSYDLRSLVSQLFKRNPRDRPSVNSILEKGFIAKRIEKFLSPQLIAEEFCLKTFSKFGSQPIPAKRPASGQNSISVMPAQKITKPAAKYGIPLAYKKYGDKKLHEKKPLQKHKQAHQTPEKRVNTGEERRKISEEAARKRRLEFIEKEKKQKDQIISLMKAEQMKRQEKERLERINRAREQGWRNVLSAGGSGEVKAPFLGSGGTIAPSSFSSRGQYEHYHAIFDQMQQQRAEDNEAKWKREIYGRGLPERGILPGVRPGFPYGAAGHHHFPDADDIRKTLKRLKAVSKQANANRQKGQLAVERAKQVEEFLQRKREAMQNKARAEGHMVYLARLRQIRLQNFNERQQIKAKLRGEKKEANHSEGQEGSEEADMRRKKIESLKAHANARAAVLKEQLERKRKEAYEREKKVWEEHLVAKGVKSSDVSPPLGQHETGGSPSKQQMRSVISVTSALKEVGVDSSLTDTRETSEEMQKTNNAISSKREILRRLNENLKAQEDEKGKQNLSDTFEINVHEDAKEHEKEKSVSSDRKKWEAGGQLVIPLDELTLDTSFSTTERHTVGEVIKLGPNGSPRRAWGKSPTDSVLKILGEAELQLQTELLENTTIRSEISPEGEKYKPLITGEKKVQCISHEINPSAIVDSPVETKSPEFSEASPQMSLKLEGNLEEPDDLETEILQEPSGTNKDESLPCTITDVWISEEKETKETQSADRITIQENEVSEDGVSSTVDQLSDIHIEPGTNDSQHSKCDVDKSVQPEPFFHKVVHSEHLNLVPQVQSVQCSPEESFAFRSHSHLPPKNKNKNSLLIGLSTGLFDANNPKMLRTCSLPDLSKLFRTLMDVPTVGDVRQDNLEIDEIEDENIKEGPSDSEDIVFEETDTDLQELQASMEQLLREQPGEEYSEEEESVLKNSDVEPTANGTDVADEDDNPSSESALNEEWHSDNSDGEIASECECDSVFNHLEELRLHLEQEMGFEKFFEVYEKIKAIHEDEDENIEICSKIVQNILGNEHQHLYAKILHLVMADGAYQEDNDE

[3] = biological target: T2, Serine/threonine-protein kinase Nek1 (Homo sapiens); settings: at 1 µM
[4] = biological target: T3, Serine/threonine-protein kinase Nek2 (Homo sapiens) (UniProt P51955); settings: at 0.1 µM
T3 sequence (whole entry): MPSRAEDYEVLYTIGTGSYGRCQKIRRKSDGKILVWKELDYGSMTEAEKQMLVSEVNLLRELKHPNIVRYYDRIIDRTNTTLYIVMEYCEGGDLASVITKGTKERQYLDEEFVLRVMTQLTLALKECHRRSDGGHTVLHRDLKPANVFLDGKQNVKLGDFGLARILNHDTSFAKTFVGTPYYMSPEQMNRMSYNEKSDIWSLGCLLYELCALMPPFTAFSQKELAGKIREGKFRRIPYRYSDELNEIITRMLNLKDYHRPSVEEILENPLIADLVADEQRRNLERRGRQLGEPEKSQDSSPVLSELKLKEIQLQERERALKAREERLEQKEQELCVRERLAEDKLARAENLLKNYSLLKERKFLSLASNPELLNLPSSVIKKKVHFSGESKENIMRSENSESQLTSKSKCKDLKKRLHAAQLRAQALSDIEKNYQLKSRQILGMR

[5] = biological target: T3, Serine/threonine-protein kinase Nek2 (Homo sapiens); settings: at 1 µM
[6] = biological target: Serine/threonine-protein kinase Nek6 (Homo sapiens) (UniProt Q9HC98); settings: at 0.1 µM
[7] = biological target: Serine/threonine-protein kinase Nek6 (Homo sapiens) (UniProt Q9HC98); settings: at 1 µM
[8] = biological target: Serine/threonine-protein kinase Nek7 (Homo sapiens) (UniProt Q8TDX7); settings: at 0.1 µM
[9] = biological target: Serine/threonine-protein kinase Nek7 (Homo sapiens) (UniProt Q8TDX7); settings: at 1 µM
[10] = biological target: T4, Serine/threonine-protein kinase Nek9 (Homo sapiens) (UniProt Q8TD19); settings: at 0.1 µM
T4 sequence (whole entry): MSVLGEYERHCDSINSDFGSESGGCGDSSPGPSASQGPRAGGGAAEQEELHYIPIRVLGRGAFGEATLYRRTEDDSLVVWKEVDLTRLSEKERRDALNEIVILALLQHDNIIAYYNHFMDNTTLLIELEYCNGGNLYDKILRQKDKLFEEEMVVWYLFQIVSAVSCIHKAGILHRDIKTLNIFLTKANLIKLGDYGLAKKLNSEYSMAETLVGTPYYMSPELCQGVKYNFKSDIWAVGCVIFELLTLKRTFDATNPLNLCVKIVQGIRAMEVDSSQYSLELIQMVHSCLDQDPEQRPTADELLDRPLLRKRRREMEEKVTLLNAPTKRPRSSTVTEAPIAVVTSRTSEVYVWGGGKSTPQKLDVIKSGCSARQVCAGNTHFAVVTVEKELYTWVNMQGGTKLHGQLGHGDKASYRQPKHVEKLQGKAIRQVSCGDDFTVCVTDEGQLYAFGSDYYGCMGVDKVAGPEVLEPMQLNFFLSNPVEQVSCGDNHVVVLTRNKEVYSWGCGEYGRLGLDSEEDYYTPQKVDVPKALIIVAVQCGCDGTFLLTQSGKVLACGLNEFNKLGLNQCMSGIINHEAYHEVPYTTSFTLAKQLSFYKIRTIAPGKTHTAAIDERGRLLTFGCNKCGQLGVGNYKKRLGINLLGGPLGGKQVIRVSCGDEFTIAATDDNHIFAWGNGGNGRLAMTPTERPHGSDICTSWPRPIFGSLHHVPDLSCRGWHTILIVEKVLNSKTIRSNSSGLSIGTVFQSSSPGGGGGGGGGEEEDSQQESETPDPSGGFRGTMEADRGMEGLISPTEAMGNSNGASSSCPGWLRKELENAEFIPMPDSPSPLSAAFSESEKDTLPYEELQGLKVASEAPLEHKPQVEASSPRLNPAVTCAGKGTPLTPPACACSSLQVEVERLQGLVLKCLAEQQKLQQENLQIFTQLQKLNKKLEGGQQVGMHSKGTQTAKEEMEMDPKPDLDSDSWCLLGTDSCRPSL

[11] = biological target: T4, Serine/threonine-protein kinase Nek9 (Homo sapiens); settings: at 1 µM
[12] = biological target: Serine/threonine-protein kinase PLK1 (Homo sapiens) (UniProt P53350); settings: at 0.1 µM
[13] = biological target: Serine/threonine-protein kinase PLK1 (Homo sapiens) (UniProt P53350); settings: at 1 µM
[14] = biological target: T5, Dual specificity protein kinase TTK (Homo sapiens) (UniProt P33981); settings: at 0.1 µM
T5 sequence (whole entry): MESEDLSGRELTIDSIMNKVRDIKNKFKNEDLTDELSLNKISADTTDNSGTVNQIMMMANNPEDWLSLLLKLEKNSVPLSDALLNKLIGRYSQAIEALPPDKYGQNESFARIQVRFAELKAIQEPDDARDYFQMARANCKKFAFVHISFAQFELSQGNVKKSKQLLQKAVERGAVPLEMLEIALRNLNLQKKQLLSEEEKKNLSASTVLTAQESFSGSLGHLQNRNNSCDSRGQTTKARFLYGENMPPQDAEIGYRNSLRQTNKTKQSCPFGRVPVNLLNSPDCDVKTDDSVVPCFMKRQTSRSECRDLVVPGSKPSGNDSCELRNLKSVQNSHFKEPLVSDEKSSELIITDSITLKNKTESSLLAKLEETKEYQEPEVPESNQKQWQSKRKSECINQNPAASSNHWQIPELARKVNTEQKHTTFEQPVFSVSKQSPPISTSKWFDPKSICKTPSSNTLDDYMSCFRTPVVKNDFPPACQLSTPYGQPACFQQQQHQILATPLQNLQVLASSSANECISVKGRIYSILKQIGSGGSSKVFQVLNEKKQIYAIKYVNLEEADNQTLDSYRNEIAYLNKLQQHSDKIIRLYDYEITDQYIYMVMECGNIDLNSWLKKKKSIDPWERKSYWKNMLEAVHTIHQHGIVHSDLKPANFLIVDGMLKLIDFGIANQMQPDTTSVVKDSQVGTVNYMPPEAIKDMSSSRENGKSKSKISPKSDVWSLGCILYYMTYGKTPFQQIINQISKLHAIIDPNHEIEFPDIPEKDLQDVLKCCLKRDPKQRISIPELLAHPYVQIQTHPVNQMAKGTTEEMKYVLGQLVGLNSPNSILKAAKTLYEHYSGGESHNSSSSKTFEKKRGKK

[15] = tested on: T6, Receptor-type tyrosine-protein kinase FLT3 (Homo sapiens), P36888 [D835Y]; settings: at 1 µM
T6 sequence (whole entry): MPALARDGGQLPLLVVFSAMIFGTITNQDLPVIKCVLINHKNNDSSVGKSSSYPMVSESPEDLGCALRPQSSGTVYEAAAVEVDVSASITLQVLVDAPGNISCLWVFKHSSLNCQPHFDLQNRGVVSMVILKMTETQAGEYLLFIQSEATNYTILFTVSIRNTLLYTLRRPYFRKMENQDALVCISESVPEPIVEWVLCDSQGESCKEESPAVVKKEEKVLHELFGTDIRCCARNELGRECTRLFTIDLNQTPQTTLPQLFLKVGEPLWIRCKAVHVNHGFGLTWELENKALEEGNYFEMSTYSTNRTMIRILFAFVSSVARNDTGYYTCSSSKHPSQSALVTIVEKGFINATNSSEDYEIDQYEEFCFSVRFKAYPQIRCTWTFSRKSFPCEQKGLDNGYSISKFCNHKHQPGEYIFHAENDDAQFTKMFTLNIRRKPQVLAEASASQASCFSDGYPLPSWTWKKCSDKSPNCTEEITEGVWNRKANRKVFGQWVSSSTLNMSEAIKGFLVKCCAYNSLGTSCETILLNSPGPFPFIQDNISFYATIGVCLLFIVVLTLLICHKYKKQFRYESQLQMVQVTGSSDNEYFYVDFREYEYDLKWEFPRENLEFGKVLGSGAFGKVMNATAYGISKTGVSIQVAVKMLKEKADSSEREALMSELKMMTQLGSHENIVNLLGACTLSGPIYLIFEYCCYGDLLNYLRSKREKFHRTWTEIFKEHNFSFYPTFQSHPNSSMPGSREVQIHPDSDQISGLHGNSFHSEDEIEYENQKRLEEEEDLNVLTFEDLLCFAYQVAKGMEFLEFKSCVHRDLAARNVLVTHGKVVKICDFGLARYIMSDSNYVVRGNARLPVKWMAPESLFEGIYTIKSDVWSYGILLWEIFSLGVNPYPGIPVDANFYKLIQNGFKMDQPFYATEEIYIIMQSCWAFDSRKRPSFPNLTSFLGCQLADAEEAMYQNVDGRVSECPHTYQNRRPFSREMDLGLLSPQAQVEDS

[16] = biological target: Vascular endothelial growth factor receptor 3 (Homo sapiens) (UniProt P35916); settings: at 0.1 µM
[17] = biological target: Vascular endothelial growth factor receptor 3 (Homo sapiens) (UniProt P35916); settings: at 1 µM
[18] = biological target: Macrophage colony-stimulating factor 1 receptor (Homo sapiens) (UniProt P07333); settings: at 0.1 µM
[19] = biological target: Macrophage colony-stimulating factor 1 receptor (Homo sapiens) (UniProt P07333); settings: at 1 µM
[20] = biological target: Tyrosine-protein kinase Fyn (Homo sapiens) (UniProt P06241); settings: at 0.1 µM
Tyrosine-protein kinase Fyn (Homo sapiens), sequence (P06241 2-537 limits assumed): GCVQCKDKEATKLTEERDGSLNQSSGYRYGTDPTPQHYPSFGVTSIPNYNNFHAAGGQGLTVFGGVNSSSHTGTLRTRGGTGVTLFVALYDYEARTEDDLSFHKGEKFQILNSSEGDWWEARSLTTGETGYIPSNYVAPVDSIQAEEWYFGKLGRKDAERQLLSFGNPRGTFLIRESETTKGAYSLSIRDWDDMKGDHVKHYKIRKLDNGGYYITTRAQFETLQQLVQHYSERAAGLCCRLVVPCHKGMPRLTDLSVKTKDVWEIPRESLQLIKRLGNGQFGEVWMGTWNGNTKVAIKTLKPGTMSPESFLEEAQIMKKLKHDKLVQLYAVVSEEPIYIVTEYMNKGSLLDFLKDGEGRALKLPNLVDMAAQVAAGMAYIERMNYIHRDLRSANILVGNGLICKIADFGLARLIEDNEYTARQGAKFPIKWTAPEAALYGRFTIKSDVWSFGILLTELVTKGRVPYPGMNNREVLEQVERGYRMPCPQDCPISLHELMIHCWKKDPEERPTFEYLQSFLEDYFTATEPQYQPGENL

Vascular endothelial growth factor receptor 3 (Homo sapiens), sequence (P35916 whole entry): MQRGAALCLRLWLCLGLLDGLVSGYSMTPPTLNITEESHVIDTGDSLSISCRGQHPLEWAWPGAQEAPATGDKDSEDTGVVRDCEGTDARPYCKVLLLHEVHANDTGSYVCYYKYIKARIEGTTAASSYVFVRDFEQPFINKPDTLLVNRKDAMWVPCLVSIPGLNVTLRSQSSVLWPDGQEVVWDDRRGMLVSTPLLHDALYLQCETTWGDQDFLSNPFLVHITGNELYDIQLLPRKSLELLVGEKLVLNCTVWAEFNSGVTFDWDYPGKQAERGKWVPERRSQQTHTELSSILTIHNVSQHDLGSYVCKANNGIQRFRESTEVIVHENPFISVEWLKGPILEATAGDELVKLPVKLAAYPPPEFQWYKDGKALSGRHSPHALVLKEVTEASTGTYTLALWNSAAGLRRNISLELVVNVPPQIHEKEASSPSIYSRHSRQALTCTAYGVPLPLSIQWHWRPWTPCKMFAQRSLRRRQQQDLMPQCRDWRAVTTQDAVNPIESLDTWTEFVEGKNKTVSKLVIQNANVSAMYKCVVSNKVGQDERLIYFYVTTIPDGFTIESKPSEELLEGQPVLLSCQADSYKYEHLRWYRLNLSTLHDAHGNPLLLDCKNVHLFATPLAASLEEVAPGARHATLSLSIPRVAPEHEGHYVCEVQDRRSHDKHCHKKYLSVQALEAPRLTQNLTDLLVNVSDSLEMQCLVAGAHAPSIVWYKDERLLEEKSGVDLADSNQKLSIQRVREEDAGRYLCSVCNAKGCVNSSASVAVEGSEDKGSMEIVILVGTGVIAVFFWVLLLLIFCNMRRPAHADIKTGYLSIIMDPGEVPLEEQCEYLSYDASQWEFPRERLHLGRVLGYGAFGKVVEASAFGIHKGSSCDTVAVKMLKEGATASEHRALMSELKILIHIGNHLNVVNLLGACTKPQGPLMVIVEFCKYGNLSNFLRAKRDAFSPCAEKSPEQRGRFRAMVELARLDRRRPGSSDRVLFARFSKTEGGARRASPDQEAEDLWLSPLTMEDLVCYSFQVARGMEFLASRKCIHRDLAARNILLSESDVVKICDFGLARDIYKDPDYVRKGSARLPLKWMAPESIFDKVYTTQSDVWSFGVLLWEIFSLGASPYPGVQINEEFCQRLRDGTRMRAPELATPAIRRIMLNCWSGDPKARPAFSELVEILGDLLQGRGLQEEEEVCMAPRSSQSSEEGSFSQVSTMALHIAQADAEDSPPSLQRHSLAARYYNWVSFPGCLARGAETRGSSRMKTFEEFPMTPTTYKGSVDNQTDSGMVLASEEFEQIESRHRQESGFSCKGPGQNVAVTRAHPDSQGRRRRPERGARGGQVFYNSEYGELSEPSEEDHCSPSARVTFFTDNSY
Macrophage colony-stimulating factor 1 receptor (Homo sapiens), sequence (P07333 whole entry): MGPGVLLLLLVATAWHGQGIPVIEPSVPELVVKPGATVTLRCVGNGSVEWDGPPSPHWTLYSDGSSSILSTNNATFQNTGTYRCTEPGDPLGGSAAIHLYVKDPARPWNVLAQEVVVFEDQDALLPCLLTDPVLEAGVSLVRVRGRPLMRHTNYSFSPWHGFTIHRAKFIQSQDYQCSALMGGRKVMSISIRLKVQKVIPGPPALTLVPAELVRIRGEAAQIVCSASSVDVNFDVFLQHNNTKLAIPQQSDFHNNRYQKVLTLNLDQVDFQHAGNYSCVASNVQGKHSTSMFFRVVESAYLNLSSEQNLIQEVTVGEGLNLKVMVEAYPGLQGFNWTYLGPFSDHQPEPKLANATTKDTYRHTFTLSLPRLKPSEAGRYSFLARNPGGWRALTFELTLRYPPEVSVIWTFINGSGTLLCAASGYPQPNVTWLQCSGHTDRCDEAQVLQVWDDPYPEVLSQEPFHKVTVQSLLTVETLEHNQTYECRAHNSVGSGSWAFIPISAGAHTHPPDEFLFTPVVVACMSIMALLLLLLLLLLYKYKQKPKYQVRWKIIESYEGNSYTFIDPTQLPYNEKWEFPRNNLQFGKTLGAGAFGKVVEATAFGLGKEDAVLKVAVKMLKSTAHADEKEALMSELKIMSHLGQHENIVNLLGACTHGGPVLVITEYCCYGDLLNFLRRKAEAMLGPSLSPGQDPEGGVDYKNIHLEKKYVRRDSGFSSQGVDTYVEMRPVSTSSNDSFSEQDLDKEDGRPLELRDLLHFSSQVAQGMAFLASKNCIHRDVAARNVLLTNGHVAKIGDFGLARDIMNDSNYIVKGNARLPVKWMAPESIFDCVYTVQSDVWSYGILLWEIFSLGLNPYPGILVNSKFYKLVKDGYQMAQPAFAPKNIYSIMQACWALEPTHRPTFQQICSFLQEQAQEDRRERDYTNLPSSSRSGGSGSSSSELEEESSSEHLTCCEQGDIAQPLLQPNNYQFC
Serine/threonine-protein kinase Nek6 (Homo sapiens), sequence (Q9HC98 whole entry): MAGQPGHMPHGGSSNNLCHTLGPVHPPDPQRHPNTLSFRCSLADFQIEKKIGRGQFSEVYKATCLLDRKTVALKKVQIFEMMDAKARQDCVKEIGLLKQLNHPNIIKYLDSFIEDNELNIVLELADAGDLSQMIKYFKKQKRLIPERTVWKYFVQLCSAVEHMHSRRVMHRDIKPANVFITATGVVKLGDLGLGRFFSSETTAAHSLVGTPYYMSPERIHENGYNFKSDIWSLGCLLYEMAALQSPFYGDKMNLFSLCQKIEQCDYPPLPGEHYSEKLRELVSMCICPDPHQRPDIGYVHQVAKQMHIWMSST
Serine/threonine-protein kinase PLK1 (Homo sapiens), sequence (P53350 whole entry): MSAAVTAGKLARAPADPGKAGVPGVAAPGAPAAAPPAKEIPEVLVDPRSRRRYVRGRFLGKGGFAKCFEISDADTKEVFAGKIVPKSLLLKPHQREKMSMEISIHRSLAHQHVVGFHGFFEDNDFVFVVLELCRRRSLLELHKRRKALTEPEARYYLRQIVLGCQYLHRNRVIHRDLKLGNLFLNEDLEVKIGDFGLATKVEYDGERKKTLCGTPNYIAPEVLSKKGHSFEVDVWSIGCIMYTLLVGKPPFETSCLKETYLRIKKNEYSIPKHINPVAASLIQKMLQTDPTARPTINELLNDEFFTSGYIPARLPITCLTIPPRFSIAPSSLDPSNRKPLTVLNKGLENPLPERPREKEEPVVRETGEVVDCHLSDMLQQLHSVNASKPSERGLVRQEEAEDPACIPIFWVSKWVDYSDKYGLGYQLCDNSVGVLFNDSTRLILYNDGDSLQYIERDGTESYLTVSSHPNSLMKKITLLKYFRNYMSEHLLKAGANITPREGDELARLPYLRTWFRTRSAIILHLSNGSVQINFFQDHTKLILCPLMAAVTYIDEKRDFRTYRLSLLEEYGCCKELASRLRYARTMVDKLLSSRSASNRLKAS
Serine/threonine-protein kinase Nek7 (Homo sapiens), sequence (Q8TDX7 whole entry, looked up): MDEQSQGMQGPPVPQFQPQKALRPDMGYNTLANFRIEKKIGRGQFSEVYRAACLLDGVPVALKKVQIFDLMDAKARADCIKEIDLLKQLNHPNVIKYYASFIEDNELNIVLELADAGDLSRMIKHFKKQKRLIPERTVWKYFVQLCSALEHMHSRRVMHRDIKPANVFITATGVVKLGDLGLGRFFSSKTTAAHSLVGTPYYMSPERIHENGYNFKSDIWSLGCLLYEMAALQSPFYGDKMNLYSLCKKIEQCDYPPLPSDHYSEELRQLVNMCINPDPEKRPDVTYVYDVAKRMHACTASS

Compound	inhibition [1] [%]	inhibition [2] [%]	inhibition [3] [%]	inhibition [4] [%]	inhibition [5] [%]	inhibition [6] [%]	inhibition [7] [%]	inhibition [8] [%]	inhibition [9] [%]	inhibition [10] [%]	inhibition [11] [%]	inhibition [12] [%]	inhibition [13] [%]	inhibition [14] [%]	inhibition [15] [%]	inhibition [16] [%]	inhibition [17] [%]	inhibition [18] [%]	inhibition [19] [%]	inhibition [20] [%]
N#Cc1c(NC(=O)CN2CCOCC2)sc2c1CCCC2	92	2.42	6.07	4.61	4.37	3.33	5.18	2.96	3.61	6.26	1.68	2.26	2.27	9.9	0.1	0.77	3.83	5.19	2.67	0.52
COc1cc2c(cc1Nc1nc(Nc3ccsc3C(N)=O)c3cc[nH]c3n1)N(C(=O)CN(C)C)CCC2(C)C	35.2	2.74	2.8	6.02	7.22	2.59	5.27	12.7	42.1	4.77	9.86	56.7	89.4	40	22.1	3.15	5.12	81.7	94.3	0.64
